Consider six molecules from PubChem BioAssay (NCATS).

Inconclusive results are not listed. The source made the active and inactive calls. Calls follow the shape of the dose curve; as a rule, active = well fitted inhibition curve with a large enough effect; inconclusive = small, poorly fitted or top-dose-only effect; inactive = flat fitted curve, though single readings scatter.

Common to all, as to test: qHTS profiling for inhibitors of Plasmodium falciparum proliferation (AID 504749); also: nearly all actives have a fitted effect of over 60% in size
Conditions in all cases: P. falciparum in erythrocytes, SYBR Green DNA, 72 h; series mostly up to 28.7 µM
(In general: Quantitative high-throughput screening tests each substance at several concentrations.)

One assay concerns CP266. The procedure, abridged: (§1)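 In a 72 h erythrocytic culture (37 C, humidified, 5% CO2) at 2.5% hematocrit and 0.3% starting parasitemia, compounds were tested; SYBR Green I in detergent lysis buffer stained parasite DNA overnight.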
For a further assay, the system named is CP268. The procedure, abridged:
as §1

Another assay relates to CP269. The procedure, abridged:
as §1

Another assay concerns CP286. The procedure, abridged:
as §1

The subject of another assay is CP291. In short, it runs like this:
as §1

In the next assay the test system is CP297. The procedure, abridged: as §1
The next assay relates to CP305. In short, it runs like this:
as §1

In the next assay the test system is CP315. In short, it runs like this:
as §1

A further assay has as its system CP325. The procedure, abridged: as §1
Another assay concerns CP329. In short, it runs like this: as §1
Potency is read from the fitted curve at half-maximal effect.

As for `CCCCCCCCCCCCCCC[C@H](O)[C@H](N)CO`, the outcome in the assay on CP266, with CP268, with CP269, in the assay on CP286, in the assay with CP291 and in the assay on CP297 was inactive. Besides, the molecule was called inactive in the assay with CP305, in the assay on CP315 and in the assay with CP329. Moreover, the Potency result in the assay with CP325 is “inactive”.

On to `c1ccc(C2CN3CCSC3=N2)cc1` (configuration not stated), for which, in the assay on CP315, the molecule was classed as inactive. Besides, the Potency in the assay with CP325 was 16.9 µM (active).

Regarding `CCCCCCCCCCCCCCCCCCOC[C@H](COP(=O)([O-])OCC[N+](C)(C)C)OC`, the molecule was classed as inactive in the assay with CP266, in the assay with CP268, in the assay with CP269, with CP286, with CP291 and in the assay with CP297. The molecule was classed as inactive in the assay with CP305, with CP315 and with CP329. In addition, the Potency result with CP325 was “inactive”.

Regarding `CC(C)NC[C@H](O)COc1ccc(CC(N)=O)cc1`, the result with CP268, with CP269, in the assay on CP286, in the assay with CP291, in the assay with CP305 and in the assay with CP315 was inactive. Moreover, the result with CP329 was inactive. Also, the Potency entry in the assay with CP325 is “inactive”.

As for `CN1C2CCC1CC(OC(c1ccccc1)c1ccccc1)C2` (configuration not stated), the molecule was called inactive in the assay on CP315 and in the assay with CP329.

As to `CC(O)C(O)[C@H]1CNc2nc(N)[nH]c(=O)c2N1` (some centres not stated), the outcome in the assay with CP266, in the assay on CP268, in the assay on CP269, in the assay on CP286, in the assay on CP291 and with CP297 was inactive. Besides, the molecule was called inactive in the assay on CP305, in the assay on CP315 and in the assay on CP329. The Potency result with CP325 was “inactive”.
